# ChEMBL document CHEMBL1201862, “PubChem BioAssay data set” (2004)
# Screen size: about 340,000 compounds; about 12,000 (3.5%) were called active. About 18% were inconclusive and are not listed. The calls are words filed in the database; no cut-off is given here. Many of the other results were omitted from the sample, so actives are more common in it than they were.
# Test: qHTS Assay for Inhibitors of Hepatitis C Virus (HCV).
# Assay type: functional
# Details: read-out: Potency
row,SMILES,AC50
1,COc1ccc([C@@]23Oc4cc(OC)cc(OC)c4[C@]2(O)[C@H](O)[C@H](C(=O)N(C)C)[C@H]3c2ccccc2)cc1 [ROCAGLAMIDE],100 µM (active)
2,CO[C@H]1/C=C\O[C@@]2(C)Oc3c(C)c(O)c4c(O)c(c5c(c4c3C2=O)=NC2(CCN(CC(C)C)CC2)N=5)NC(=O)/C(C)=C\C=C/[C@H](C)[C@H](O)[C@@H](C)[C@@H](O)[C@@H](C)[C@H](OC(C)=O)[C@@H]1C,158 µM (active)
3,[N-]=[N+]=NC[C@H](Cc1ccccc1)N1CC[C@@H](OCc2ccccc2)CCC1=O,100 µM (active)
4,Cl.N[C@@H](CCC(=O)O)C(=O)O [GLUTAMIC ACID HYDROCHLORIDE],1.12 µM (active)
5,O=C(O)c1cc(O)c2c(c1)[C@@H]([C@H]1c3cc(C(=O)O)cc(O)c3C(=O)c3c(O[C@@H]4O[C@H](CO)[C@@H](O)[C@H](O)[C@H]4O)cccc31)c1cccc(OC3O[C@H](CO)[C@@H](O)[C@H](O)[C@H]3O)c1C2=O (stereo partly specified),79.4 µM (active)
6,C#CC(=O)N(c1cc(OC)ccc1OC)C(C(=O)NC1CCCC1)c1cccs1 (stereo unspecified),112 µM (active)
